Potency data for 20 compounds are collected here from PubChem BioAssay AID540363 (National Center for Advancing Translational Sciences (NCATS), 2011).

Inconclusive results are not listed. Calls of active or inactive are those of the source. Calls follow the shape of the dose curve; as a rule, active = well fitted cell-killing curve with a large enough effect; inconclusive = small, poorly fitted or top-dose-only effect; inactive = flat fitted curve, though single readings scatter.

This assay can be described thus: PC3M Cytotoxicity Assay for Compounds that Inhibit the Perinuclear Compartment: Chemistry Optimization Followup. The conditions noted are these: PC3M-GFP viability, ATPLite luminescence, 24 h; series mostly up to 46.1 µM. An excerpt:
The perinucleolar compartment (PNC) is a non-membrane-bound nuclear subdomain that is associated with but structurally distinct from the nucleolus. The PNC is a heritable trait, in which the number of PNCs per cell in daughter cells often mimics that of their mother cells. The PNC is heterogeneous in shape, is stable through interphase, disassembles during mitosis, and reassembles in early G1. The PNC is concentrated with newly synthesized RNA polymerase III (pol III) RNAs (MRP RNA, RNAse P H1 RNA, hY RNAs[hY1, 2, 5], Alu RNA, and SRP [7SL] RNA) and RNA binding proteins (nucleolin, PTB, CUG-BP, KSRP, Raver1, Raver2, and Rod). […] Extensive in vitro studies have shown that the PNC is unique to tumor cells and preferentially forms in tumor cells derived from solid tissues. Examination of cancer cell lines from various origins and malignant capacities has shown that PNC prevalence correlates with the malignancy of tumors and has the potential to be developed as a pan-cancer prognostic marker. […] Although the PNC is associated with a DNA locus and a handful of components have been identified, much remains to be investigated regarding the structure and function of the PNC and its mechanistic link to cancer. We have previously shown that PNC prevalence reduction is a valid strategy to identify compounds that can be used to study the structure and function of the PNC. It is necessary, however, to create a screening platform that is able to test a large number of compounds in an automated fashion. Here we report the development and robustness of an automated whole-cell phenotypic image-based screening assay that is capable of identifying such compounds. We conducted a followup assay to measure the effect of the lead candidates on cell health by measuring ATP levels (ATPLite). The highly metastatic PC3M-GFP reporter cell line was used in this study. NIH Chemical Genomics Center [NCGC] NIH Molecular Libraries Probe Centers Network [MLPCN] MLPCN Grant: MH082371-01A2 Assay Submitter (PI): Sui Huang, Northwestern University, Feinberg School of Medicine, Cell and Molecular Biology, Chicago, Illinois.
1. Cells at a density of 75-90% confluency in T175 flasks were harvested using 7 ml TrypLE Express cell dissociation reagent. After dissociation (5 minutes room temperature incubation) 10 ml of complete media was added to the TrypLE/cell suspension. The liquid was transferred to a 50 ml Conical tube and cells were pelleted at 1000 RPM for 5 min. Supernatant was removed and cells were resuspended to a final density of 150-200 cells/ul in complete media. 2. Cells were plated in 5 ul volume (2000 cells/well) into 1536 well White solid bottom plates and allowed to recover and adhere at 37 C in a humidified 5% CO2 incubator for 4 hours. 3. After 4 hour incubation, compound libraries (23 nl of […] in columns 5-48) were transferred to the plates in duplicate using a 1536 well pintool. Camptothecin positive control (59 uM final) was added to column 2 and 1:3 dilutions of camptothecin was added to column 3. DMSO negative controls were present in columns 1 and 4. 4. After a 24 hour incubation in the 37 C incubator, all wells were treated with 3 ul of ATPLite reagent using a multidrop combi dispenser (ThermoFisher). Bubbles that formed during dispensing were removed by spinning the plates for 1 minutre at 1500 RPM on a table top centrifuge. 5. Luminescencent signal was detected on a Viewlux CCD based imager (PerkinElmer) with a clear filter and a 30 second integration time. The PC3M cell line stably expressing the PTB-GFP was provided by Sui Huang of Northwestern University. The media and cell culture reagents were purchased from Invitrogen (Carlsbad, CA), ATPLite came from PerkinElmer.
(In ATP-based viability assays light output follows the ATP content of the culture.)
Take `N=c1c2c(-c3ccccc3)c(-c3ccccc3)n(CCc3ccccc3)c2ncn1C1CCC(O)CC1` (stereo not given): the Potency is 17.7 µM (active).

With `CN(C)CCn1cnc2c(c(-c3ccccc3)c(-c3ccccc3)n2CCc2ccccc2)c1=N`, the Potency is 15.8 µM (active).

On to `CCOC(CCCn1cnc2c(c(-c3ccccc3)c(-c3ccccc3)n2CCc2ccccc2)c1=N)OCC`, for which the Potency is 22.3 µM (active).

For the compound `N=c1c2c(-c3ccccc3)c(-c3ccccc3)n(Cc3ccccc3)c2ncn1CC1CCCO1` (stereo not given), the Potency is 19.9 µM (active).

`COc1ccc(Cn2c(-c3ccccc3)c(-c3ccccc3)c3c(=N)n(CC4CCCO4)cnc32)cc1` (stereo not given): the Potency is 19.9 µM (active).

As to `C[C@H]([C@@H](O)c1ccccc1)n1cnc2c(c(-c3ccccc3)c(-c3ccccc3)n2Cc2ccccc2)c1=N`, the Potency was 15.8 µM (active).

For `CN(C)CCCn1cnc2c(c(-c3ccccc3)c(-c3ccccc3)n2CCc2ccccc2)c1=N`, the Potency was 22.3 µM (active).

In the case of `COC(Cn1cnc2c(c(-c3ccccc3)c(-c3ccccc3)n2CCc2ccccc2)c1=N)OC`, the Potency was 17.7 µM (active).

As for `COCCn1cnc2c(c(-c3ccccc3)c(-c3ccccc3)n2Cc2ccc(OC)cc2)c1=N`, the Potency was 17.7 µM (active).

With `N=c1c2c(-c3ccccc3)c(-c3ccccc3)n(CCc3ccccc3)c2ncn1CCCCCO`, the Potency is 17.7 µM (active).

For `CN(C(=O)c1cccs1)c1cccnc1`, the Potency entry was “inactive”.

As for `COc1ccc(Cn2c(NC=N[C@H](C)[C@@H](O)c3ccccc3)c(C#N)c(-c3ccccc3)c2-c2ccccc2)cc1`, the Potency is 19.6 µM (active).

For `N=c1c2c(-c3ccccc3)c(-c3ccccc3)n(CCc3ccccc3)c2ncn1CCCO`, the Potency was 15.6 µM (active).

As to `COc1ccc(Cn2c(-c3ccccc3)c(-c3ccccc3)c3c(=N)n(CCCCCO)cnc32)cc1`, the Potency was 15.8 µM (active).

As to `N=c1c2c(-c3ccccc3)c(-c3ccccc3)n(CCc3ccccc3)c2ncn1CC1CCCO1` (stereo not given), the Potency was 11.2 µM (active).

Consider `N=c1c2c(-c3ccccc3)c(-c3ccccc3)n(CCc3ccccc3)c2ncn1[C@H](CO)Cc1ccccc1`, for which the Potency is 19.9 µM (active).

On to `CN(C)CCn1cnc2c(c(-c3ccccc3)c(-c3ccccc3)n2Cc2ccccc2)c1=N`, for which the Potency was 17.7 µM (active).

As to `COc1ccc(Cn2c(-c3ccccc3)c(-c3ccccc3)c3c(=N)n(CCCCO)cnc32)cc1`, the Potency is 12.5 µM (active).

Turning to `CN(C)CCCn1cnc2c(c(-c3ccccc3)c(-c3ccccc3)n2Cc2ccccc2)c1=N`, the Potency was 25 µM (active).

`COCCn1cnc2c(c(-c3ccccc3)c(-c3ccccc3)n2CCc2ccccc2)c1=N`: the Potency is 15.8 µM (active).
